PubChem BioAssay (NCI)
About 83,000 compounds went through this panel and 20% of them were active in at least one assay; those are over-represented in the sample as a whole.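 Percent growth is the endpoint: 0 to 100 indicates growth inhibition (40 means 60% inhibition), 0 means no net growth, and negative values indicate cell death.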 Values without a mark were called inactive. Active and inactive are the calls of the source. Rule for the calls: active = growth percent below 10; inactive = the rest.

Columns and labels:
Experiment in all cases: NCI-60 one-dose screen, 48 h (100 = growth as untreated, 0 = no growth, -100 = all killed)
Conditions in all cases: 10 µM unless noted
HCT-15 colon = system: HCT-15 colon
HT29 colon = system: HT29 colon
SNB-75 CNS = system: SNB-75 CNS
SNB-19 CNS = system: SNB-19 CNS
U251 CNS = system: U251 CNS
PC-3 prostate = system: PC-3 prostate
SK-MEL-5 melanoma = system: SK-MEL-5 melanoma
UACC-62 melanoma = system: UACC-62 melanoma
LOX IMVI melanoma = system: LOX IMVI melanoma
SK-MEL-28 melanoma = system: SK-MEL-28 melanoma

Row | Structure (SMILES) | growth (HCT-15 colon) | growth (HT29 colon) | growth (SNB-75 CNS) | growth (SNB-19 CNS) | growth (U251 CNS) | growth (PC-3 prostate) | growth (SK-MEL-5 melanoma) | growth (UACC-62 melanoma) | growth (LOX IMVI melanoma) | growth (SK-MEL-28 melanoma)
1 | CSC1=Nc2c(c(C)c(-c3ccccc3)n2CCCCl)C2=NC(=O)CN12 | 64.9% | 23.5% | 21.2% | 81.2% | 51.6% | 68.9% | 50.7% | 36.7% | 49.8% | 55.9%
2 | N#Cc1ccc(OCc2nc(N)nc(N)c2-c2ccc(Cl)c(Cl)c2)cc1 | 20.9% | 10.8% | 65.6% | 38.2% | 20.5% | 18.9% | 23.4% |  | 11.1% | 54.4%
3 | CN1CCN(Cc2ccc(NC(=O)c3ccc(C#Cc4c(N)ncc5ccc(F)cc45)cc3)cc2C(F)(F)F)CC1 | -55.4% (active) | -73.2% (active) | -15.1% (active) | -91.8% (active) | -75.8% (active) | -37.2% (active) | -91.2% (active) | -73.3% (active) | -94.3% (active) | -97.8% (active)
4 | Cc1ccc(C(=O)Nc2ccc(CN3CCN(C)CC3)c(C(F)(F)F)c2)cc1C#Cc1cncc2ncccc12 | -92.9% (active) | -89.3% (active) | -83.9% (active) | -99.3% (active) | -93.8% (active) | -69.3% (active) | -99.3% (active) | -84.8% (active) | -79% (active) | -90.4% (active)
5 | CCCCCCCCCCC1OC(C)CC(C)O1 (configuration not stated) | 102% | 106% | 95.4% | 109% | 105% | 101% | 107% | 107% |  | 102%
6 | CCCCCCCCCCCCOC(=O)/C=C\C(=O)NC(N)=O | 57.9% | 88.6% | 81.5% | 91.6% | 74% | 71.6% | 99.6% | 82% |  | 99.2%
7 | COc1ccc(/C=C2\CCCC3=C2N=C2SC=NN2C3c2ccc(OC)c(OC)c2)cc1OC (configuration not stated) | 34.2% | 14.4% | 40.1% | 68.6% | 30.2% | 67.9% | 30.8% | 38.1% | 9.24% (active) | 66%
